# Legend:
# Experiment in all cases: DAPPL (digital affinity profiling via proximity ligation, sequencing); 10 mM Tris-HCl pH 7.5, 50 mM NaCl, 1 mM DTT, 4% glycerol, room temperature, 30 min; GST-TFs on glutathione beads, 16-mer random dsDNA library, 0.1% formaldehyde crosslink after washing; high values mean tight binding
# FLI1 = target: T1, FLI1 (Homo sapiens, UniProt Q01543 1-452); conditions: protein: recombinant; tags: N-terminal GST; dsDNA, one strand shown
# T1 sequence: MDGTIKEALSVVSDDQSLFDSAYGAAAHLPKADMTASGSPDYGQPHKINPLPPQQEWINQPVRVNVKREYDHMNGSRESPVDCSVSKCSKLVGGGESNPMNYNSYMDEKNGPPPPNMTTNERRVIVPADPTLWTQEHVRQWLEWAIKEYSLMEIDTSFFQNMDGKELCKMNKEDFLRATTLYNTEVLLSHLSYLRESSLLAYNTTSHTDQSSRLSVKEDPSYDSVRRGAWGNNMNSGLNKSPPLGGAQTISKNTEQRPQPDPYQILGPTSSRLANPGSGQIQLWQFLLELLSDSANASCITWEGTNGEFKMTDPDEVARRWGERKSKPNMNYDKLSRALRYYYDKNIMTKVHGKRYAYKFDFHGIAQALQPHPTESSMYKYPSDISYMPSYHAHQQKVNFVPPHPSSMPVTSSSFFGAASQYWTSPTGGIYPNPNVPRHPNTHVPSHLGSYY
# In short: (§1)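 GST fusions of human transcription factors were expressed in yeast and captured with glutathione beads. Once given DNA barcodes and pooled alongside a tag-only sample, they were incubated for 30 min at room temperature with 200 nmole of a random double-stranded 16-mer DNA library in Tris/NaCl/DTT/glycerol buffer, then washed, crosslinked (0.1% formaldehyde), proximity-ligated, PCR-amplified and sequenced on an Illumina NextSeq500. The binding signal of each hexamer is its read frequency for a factor divided by its frequency for the tag-only sample.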
# ELK1 = target: T2, ELK1 (Homo sapiens, UniProt P19419 1-428); conditions: protein: recombinant; tags: N-terminal GST; dsDNA, one strand shown
# T2 sequence: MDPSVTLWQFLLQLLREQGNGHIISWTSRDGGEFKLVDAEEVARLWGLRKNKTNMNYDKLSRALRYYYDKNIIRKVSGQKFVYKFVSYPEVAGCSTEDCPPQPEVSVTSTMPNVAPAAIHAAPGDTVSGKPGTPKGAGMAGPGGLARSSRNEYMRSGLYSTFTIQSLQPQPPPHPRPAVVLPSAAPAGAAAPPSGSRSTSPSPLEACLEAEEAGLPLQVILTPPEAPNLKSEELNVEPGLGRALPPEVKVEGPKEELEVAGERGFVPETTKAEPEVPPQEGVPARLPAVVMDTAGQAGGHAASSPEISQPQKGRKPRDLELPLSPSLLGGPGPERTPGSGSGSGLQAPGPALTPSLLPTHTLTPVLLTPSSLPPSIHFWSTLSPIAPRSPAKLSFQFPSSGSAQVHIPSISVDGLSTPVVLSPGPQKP
# In short: as §1
# GABPA = target: T3, GABPA (Homo sapiens, UniProt Q06546 1-454); conditions: protein: recombinant; tags: N-terminal GST; dsDNA, one strand shown
# T3 sequence: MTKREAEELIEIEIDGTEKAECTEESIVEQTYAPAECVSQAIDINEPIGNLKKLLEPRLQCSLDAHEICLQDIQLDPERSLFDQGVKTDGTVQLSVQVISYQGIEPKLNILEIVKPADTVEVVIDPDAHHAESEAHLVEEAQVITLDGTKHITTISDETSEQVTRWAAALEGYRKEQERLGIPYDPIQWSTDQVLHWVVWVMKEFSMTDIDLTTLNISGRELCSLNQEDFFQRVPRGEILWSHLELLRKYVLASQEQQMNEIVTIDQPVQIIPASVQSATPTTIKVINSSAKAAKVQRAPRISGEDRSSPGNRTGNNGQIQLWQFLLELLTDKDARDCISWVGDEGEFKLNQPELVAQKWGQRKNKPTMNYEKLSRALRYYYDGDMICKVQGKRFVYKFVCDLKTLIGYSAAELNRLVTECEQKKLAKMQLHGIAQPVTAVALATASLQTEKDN
# In short: as §1
# ERG = target: T4, ERG (Homo sapiens, UniProt P11308 1-479); conditions: protein: recombinant; tags: N-terminal GST; dsDNA, one strand shown
# T4 sequence: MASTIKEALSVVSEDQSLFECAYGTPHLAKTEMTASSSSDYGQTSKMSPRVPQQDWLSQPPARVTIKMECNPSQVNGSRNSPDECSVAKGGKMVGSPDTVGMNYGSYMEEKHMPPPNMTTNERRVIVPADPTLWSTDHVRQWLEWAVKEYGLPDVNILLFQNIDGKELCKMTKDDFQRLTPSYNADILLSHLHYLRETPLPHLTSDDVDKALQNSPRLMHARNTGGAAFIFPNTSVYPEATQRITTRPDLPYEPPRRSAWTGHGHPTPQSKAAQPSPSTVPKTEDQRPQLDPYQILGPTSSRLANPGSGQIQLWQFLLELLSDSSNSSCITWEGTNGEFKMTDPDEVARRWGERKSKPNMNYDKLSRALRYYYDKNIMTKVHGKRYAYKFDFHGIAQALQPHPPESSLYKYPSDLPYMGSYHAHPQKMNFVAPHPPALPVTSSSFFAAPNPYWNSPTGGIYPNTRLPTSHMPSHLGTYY
# In short: as §1
# ELF1 = ELF1 (Homo sapiens, UniProt P32519 1-619); conditions: protein: recombinant; tags: N-terminal GST; dsDNA, one strand shown
# Sequence of ELF1 (P32519 whole entry): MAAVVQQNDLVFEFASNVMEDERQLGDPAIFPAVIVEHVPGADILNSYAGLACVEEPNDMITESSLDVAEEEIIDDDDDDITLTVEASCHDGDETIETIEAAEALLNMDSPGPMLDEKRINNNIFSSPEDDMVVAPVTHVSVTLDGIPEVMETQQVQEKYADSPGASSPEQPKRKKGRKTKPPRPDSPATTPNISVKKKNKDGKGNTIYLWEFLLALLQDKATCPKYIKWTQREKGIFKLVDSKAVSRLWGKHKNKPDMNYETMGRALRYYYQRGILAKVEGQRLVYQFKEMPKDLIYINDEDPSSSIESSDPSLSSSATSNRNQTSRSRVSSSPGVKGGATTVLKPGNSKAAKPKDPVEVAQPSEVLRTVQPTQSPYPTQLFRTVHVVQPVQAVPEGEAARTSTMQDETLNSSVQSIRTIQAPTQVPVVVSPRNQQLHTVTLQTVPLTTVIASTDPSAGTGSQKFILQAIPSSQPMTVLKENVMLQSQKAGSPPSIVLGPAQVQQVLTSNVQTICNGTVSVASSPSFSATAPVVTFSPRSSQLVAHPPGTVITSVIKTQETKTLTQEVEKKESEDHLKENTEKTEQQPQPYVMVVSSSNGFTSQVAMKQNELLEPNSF
# In short: as §1
# EHF = target: T5, EHF (Homo sapiens, UniProt Q9NZC4 1-300); conditions: protein: recombinant; tags: N-terminal GST; dsDNA, one strand shown
# T5 sequence: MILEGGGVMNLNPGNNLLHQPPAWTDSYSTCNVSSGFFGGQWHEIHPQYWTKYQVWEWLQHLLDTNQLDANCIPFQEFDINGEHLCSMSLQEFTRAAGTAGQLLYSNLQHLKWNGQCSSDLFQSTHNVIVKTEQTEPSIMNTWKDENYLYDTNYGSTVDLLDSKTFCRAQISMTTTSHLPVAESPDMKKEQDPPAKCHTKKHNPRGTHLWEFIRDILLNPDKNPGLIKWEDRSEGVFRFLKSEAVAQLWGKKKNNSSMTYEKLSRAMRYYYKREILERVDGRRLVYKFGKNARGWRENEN
# In short: as §1
# SPI1 = SPI1 (Homo sapiens, UniProt P17947 1-270); conditions: protein: recombinant; tags: N-terminal GST; dsDNA, one strand shown
# In short: as §1
# SPIB = SPIB (Homo sapiens, UniProt Q01892 1-262); conditions: protein: recombinant; tags: N-terminal GST; dsDNA, one strand shown
# Sequence of SPIB (Q01892 whole entry): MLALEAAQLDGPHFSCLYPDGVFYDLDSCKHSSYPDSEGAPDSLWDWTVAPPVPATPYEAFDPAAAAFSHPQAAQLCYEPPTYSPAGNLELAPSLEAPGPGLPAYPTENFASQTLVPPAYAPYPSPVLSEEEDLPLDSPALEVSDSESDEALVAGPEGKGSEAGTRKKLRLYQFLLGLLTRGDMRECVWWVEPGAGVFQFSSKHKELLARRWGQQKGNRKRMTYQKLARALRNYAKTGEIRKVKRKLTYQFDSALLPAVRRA
# In short: as §1
# ELK3 = target: T6, ELK3 (Homo sapiens, UniProt P41970 1-407); conditions: protein: recombinant; tags: N-terminal GST; dsDNA, one strand shown
# T6 sequence: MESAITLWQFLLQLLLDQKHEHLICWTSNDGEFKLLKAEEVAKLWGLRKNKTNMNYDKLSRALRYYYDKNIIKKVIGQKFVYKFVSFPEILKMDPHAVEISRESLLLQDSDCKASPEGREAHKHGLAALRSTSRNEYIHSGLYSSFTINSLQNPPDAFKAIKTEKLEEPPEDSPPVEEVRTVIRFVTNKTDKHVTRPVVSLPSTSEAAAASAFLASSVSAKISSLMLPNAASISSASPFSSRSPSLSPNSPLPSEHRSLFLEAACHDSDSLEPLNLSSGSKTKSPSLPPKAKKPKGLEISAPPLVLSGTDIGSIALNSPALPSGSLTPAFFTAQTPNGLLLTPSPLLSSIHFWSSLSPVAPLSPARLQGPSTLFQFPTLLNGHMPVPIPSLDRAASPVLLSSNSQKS
# In short: as §1
# FEV = target: T7, FEV (Homo sapiens, UniProt Q99581 1-238); conditions: protein: recombinant; tags: N-terminal GST; dsDNA, one strand shown
# T7 sequence: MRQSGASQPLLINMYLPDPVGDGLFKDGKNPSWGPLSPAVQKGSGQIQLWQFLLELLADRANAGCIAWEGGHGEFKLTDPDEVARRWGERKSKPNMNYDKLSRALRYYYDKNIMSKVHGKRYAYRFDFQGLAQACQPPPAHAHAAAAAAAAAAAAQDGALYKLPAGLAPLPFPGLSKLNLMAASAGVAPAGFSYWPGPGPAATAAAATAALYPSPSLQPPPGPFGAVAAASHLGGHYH
# In short: as §1
# ETV5 = ETV5 (Homo sapiens, UniProt P41161 1-510); conditions: protein: recombinant; tags: N-terminal GST; dsDNA, one strand shown
# Sequence of ETV5 (P41161 whole entry): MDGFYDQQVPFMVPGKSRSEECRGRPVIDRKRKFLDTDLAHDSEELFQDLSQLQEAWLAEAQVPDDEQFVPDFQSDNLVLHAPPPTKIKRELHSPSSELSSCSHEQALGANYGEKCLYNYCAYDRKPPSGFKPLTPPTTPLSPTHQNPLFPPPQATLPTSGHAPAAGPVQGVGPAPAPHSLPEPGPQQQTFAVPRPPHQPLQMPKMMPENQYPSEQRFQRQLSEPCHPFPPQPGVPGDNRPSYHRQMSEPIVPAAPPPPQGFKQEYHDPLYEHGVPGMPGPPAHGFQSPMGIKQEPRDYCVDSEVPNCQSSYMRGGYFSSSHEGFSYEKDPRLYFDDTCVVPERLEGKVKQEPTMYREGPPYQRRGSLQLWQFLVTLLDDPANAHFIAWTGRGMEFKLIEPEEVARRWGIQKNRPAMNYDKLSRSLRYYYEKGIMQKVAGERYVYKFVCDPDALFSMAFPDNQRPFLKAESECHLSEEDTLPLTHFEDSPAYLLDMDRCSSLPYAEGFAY
# In short: as §1
# HSF1 = HSF1 (Homo sapiens, UniProt Q00613 1-529); conditions: protein: recombinant; tags: N-terminal GST; chain copies: 3; dsDNA, one strand shown
# Sequence of HSF1 (Q00613 whole entry): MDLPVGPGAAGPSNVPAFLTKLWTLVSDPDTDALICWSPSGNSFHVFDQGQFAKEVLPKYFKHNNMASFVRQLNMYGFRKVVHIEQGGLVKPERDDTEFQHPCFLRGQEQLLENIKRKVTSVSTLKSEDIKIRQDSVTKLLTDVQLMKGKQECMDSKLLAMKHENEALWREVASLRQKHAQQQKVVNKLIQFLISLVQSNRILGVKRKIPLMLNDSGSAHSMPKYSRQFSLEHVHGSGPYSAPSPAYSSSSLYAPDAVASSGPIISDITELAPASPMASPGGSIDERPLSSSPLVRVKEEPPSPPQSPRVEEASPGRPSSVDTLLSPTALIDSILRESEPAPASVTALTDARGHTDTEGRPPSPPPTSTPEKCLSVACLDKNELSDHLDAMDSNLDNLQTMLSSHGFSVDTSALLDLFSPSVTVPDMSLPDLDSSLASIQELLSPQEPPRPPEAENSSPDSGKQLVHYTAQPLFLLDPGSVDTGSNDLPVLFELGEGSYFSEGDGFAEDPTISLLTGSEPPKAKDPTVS
# In short: as §1
# SPIC = target: T8, SPIC (Homo sapiens, UniProt Q8N5J4 1-248); conditions: protein: recombinant; tags: N-terminal GST; dsDNA, one strand shown
# T8 sequence: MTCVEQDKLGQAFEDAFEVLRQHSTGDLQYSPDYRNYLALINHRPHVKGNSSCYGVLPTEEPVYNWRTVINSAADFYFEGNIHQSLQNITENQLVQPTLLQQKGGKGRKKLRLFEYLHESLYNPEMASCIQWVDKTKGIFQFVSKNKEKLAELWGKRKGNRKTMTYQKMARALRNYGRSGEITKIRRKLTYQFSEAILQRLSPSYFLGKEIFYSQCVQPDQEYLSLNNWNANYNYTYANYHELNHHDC
# In short: as §1
# ELF4 = ELF4 (Homo sapiens, UniProt Q99607 1-663); conditions: protein: recombinant; tags: N-terminal GST; dsDNA, one strand shown
# Sequence of ELF4 (Q99607 whole entry): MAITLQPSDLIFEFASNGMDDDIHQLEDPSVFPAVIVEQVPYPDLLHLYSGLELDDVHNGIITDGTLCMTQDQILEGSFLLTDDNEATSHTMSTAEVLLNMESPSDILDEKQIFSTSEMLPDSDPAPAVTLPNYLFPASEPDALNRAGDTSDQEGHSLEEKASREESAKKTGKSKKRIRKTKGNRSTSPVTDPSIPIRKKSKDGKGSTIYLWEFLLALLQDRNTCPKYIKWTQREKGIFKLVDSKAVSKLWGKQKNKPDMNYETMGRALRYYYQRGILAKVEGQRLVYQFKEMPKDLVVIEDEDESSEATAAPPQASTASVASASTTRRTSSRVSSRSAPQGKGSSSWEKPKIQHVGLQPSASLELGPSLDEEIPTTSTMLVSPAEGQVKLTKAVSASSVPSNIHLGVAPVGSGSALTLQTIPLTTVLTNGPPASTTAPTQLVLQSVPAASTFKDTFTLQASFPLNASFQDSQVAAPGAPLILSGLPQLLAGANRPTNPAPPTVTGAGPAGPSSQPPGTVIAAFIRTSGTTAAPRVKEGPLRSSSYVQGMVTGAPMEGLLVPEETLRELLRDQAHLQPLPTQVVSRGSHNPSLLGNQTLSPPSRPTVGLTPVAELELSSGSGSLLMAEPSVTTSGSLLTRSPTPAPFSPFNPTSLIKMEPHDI
# In short: as §1
# ELK4 = target: T9, ELK4 (Homo sapiens, UniProt P28324-2 1-405); conditions: protein: recombinant; tags: N-terminal GST; dsDNA, one strand shown
# T9 sequence: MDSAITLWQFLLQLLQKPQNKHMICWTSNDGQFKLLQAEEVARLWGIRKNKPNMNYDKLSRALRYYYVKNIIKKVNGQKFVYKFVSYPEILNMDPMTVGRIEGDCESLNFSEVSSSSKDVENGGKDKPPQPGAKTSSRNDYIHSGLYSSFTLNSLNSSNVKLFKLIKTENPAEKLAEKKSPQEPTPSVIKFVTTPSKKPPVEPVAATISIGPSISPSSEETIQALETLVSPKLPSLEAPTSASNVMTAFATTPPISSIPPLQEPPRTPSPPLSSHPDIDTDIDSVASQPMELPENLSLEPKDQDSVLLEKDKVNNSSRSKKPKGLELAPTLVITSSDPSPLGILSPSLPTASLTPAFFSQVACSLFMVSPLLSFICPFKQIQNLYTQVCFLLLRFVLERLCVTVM
# In short: as §1
# ETV2 = target: T10, ETV2 (Homo sapiens, UniProt O00321 1-342); conditions: protein: recombinant; tags: N-terminal GST; dsDNA, one strand shown
# T10 sequence: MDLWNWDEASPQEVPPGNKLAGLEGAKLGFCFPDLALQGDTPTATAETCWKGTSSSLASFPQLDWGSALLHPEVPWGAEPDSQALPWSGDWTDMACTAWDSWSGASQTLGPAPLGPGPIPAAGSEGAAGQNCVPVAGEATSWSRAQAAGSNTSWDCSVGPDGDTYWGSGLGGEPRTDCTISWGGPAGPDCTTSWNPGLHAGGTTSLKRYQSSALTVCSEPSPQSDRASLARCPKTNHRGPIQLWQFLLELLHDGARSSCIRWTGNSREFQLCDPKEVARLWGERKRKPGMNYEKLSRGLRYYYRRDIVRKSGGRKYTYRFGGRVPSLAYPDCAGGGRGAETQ
# In short: as §1
# ELF3 = target: T11, ELF3 (Homo sapiens, UniProt P78545 1-371); conditions: protein: recombinant; tags: N-terminal GST; dsDNA, one strand shown
# T11 sequence: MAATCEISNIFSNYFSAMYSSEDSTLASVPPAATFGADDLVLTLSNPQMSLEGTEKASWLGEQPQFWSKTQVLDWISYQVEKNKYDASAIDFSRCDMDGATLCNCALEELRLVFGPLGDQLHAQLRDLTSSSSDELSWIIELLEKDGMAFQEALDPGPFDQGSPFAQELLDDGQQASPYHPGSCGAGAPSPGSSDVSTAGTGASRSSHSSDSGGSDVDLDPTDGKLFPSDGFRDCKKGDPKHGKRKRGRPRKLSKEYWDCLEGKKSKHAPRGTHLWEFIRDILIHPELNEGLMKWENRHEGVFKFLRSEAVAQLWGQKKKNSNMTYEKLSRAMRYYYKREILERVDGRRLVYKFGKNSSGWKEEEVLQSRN
# In short: as §1
# CRX = CRX (Homo sapiens, UniProt O43186 1-299); conditions: protein: recombinant; tags: N-terminal GST; dsDNA, one strand shown
# Sequence of CRX (O43186 whole entry): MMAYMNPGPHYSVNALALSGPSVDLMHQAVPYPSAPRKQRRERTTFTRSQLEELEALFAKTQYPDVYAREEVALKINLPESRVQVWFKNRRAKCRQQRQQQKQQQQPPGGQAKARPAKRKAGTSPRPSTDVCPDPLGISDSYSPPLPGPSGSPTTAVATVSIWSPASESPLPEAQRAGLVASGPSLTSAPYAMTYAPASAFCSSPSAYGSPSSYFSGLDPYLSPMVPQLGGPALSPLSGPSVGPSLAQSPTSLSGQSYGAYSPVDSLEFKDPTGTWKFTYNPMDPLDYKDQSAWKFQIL
# In short: as §1
# ETV1 = ETV1 (Homo sapiens, UniProt P50549 1-477); conditions: protein: recombinant; tags: N-terminal GST; dsDNA, one strand shown
# Sequence of ETV1 (P50549 whole entry): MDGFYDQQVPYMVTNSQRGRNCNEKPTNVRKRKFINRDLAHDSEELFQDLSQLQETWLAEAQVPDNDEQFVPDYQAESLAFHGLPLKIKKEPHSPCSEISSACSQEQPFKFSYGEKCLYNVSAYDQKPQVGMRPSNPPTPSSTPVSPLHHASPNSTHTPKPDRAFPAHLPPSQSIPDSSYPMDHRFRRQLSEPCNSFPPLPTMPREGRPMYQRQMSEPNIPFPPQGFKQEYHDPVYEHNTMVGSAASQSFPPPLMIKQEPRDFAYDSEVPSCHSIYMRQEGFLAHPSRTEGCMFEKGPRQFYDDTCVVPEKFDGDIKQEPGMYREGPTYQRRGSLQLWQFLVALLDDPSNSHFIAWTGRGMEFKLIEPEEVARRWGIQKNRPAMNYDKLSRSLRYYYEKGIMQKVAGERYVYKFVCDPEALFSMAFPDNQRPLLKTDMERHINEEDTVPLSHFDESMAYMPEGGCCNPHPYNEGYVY
# In short: as §1
sequence,measurement,setting,value
TAATTT,binding signal,FLI1,"1.35 fold enrichment (6-mer frequency, TF over GST control)"
same,binding signal,ELK1,"1.28 fold enrichment (6-mer frequency, TF over GST control)"
same,binding signal,GABPA,"1.5 fold enrichment (6-mer frequency, TF over GST control)"
same,binding signal,ERG,"1.4 fold enrichment (6-mer frequency, TF over GST control)"
same,binding signal,ELF1,"1.41 fold enrichment (6-mer frequency, TF over GST control)"
same,binding signal,EHF,"1.41 fold enrichment (6-mer frequency, TF over GST control)"
same,binding signal,SPI1,"1.38 fold enrichment (6-mer frequency, TF over GST control)"
same,binding signal,SPIB,"1.5 fold enrichment (6-mer frequency, TF over GST control)"
same,binding signal,ELK3,"1.52 fold enrichment (6-mer frequency, TF over GST control)"
same,binding signal,FEV,"1.35 fold enrichment (6-mer frequency, TF over GST control)"
same,binding signal,ETV5,"1.46 fold enrichment (6-mer frequency, TF over GST control)"
same,binding signal,HSF1,"1.64 fold enrichment (6-mer frequency, TF over GST control)"
same,binding signal,SPIC,"1.41 fold enrichment (6-mer frequency, TF over GST control)"
same,binding signal,ELF4,"1.36 fold enrichment (6-mer frequency, TF over GST control)"
same,binding signal,ELK4,"1.38 fold enrichment (6-mer frequency, TF over GST control)"
same,binding signal,ETV2,"1.58 fold enrichment (6-mer frequency, TF over GST control)"
same,binding signal,ELF3,"1.49 fold enrichment (6-mer frequency, TF over GST control)"
same,binding signal,CRX,"2.03 fold enrichment (6-mer frequency, TF over GST control)"
same,binding signal,ETV1,"1.35 fold enrichment (6-mer frequency, TF over GST control)"
